# Compound activity deposited in PubChem BioAssay by several laboratories.
# Sampled rows, rich in hits. Any-hit rate of the full collection: about 2.6%.
# KKLEB tox: CF airway cell cytotoxicity counter-screen | KKLEB CF airway cells viability, ATPlite luminescence, overnight; active compounds read low; cells stimulated with P. aeruginosa culture filtrate | activity change (cytotoxicity), % at 5 µM | actives 0.36% (n = 360,000);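 active means corrected activity change at or below -50% at 5 µM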
# TWEAK Fn14 block: TWEAK-Fn14 signaling inhibition. TWEAK-stimulated Fn14 reporter cells, luciferase luminescence, 8 h. AID 1159606. inhibition, % at 10 µM. actives 2% (n = 360,000); in the data active means inhibition above about 50%
# LGR2 inh: blocks bursicon-induced cAMP signaling via Drosophila LGR2 | HEK293 LGR2, CRE-luciferase, bursicon-stimulated, 4 h | inhibition, % at 9.99 µM | actives 0.35% (n = 380,000) | AID 720647;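 active means drop in luminescence signal, shown as inhibition above about 50% in the replicate tests, limit read from the data, passing the limit was not always enough; inconclusive means probably only some replicates passing the limit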;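 further: agonist challenge used bursicon conditioned medium at about half maximal strength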
# CF NFkB block: inhibitors of cystic fibrosis induced NF-kB. KKLEB NF-kB-GFP reporter, PAF-induced, GFP fluorescence overnight. inhibition, % at 5 µM. actives 0.86% (n = 360,000);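 active means at least 50% inhibition at 5 µM, scaled per plate between neutral and stimulator controls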;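 further: PAF is a Pseudomonas aeruginosa culture filtrate used as stimulus; plate controls were PAF-stimulated DMSO wells for no effect and unstimulated DMSO wells for full effect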
# EWS-Fli block: blocks EWS/Fli oncoprotein-driven transcription; A673 NR0B1-luciferase reporter, viability-normalised; inhibition, % at 12.6 µM; actives 0.67% (n = 350,000); AID 651661;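 active means mean inhibition of at least 50% after viability correction, with every replicate also passing that limit; inconclusive means mean reaches 50% but only one of two replicates passes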;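 further: firefly luciferase signal divided by Alamar Blue viability fluorescence both relative to DMSO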
# TROY NFkB inh: TROY signaling inhibition | Q293 LMP1-TROYcd NF-kB luciferase reporter, 4 h | inhibition, % at 10 µM | actives 0.98% (n = 360,000);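 active means compounds whose plate-normalised and pattern-corrected inhibition of the luciferase reporter signal at the single screening dose is 50% or more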
# Numbers without * were called inactive; ? = inconclusive; . = not tested or not shown.
SMILES,KKLEB tox,TWEAK Fn14 block,LGR2 inh,CF NFkB block,EWS-Fli block,TROY NFkB inh
COCCn1c(SCC(=O)NNC(=O)c2ccccc2)nc2ccccc2c1=O,-3,1,.,-8,10,80*
CCOC(=O)c1oc2ccccc2c1CSc1nnc(-c2ccco2)o1,-10,59*,.,-3,.,2
C[C@@H](C(=O)N[C@@H](Cc1c[nH]c2ccccc12)C(=O)O)n1nnc2ccccc2c1=O,10,72*,-11,-15,15,-6
CN(CC(=O)N1CCCCCC1)S(=O)(=O)c1ccc(Br)cc1,-4,-12,8,3,-1,10
COC(=O)C[C@H]1CC[C@H]2[C@H](COc3ccc(NC(=O)C4CCOCC4)cc3C(=O)N2C)O1,.,.,17,.,-1,.
O=C(N/N=C/c1ccc2c(c1)OCO2)c1ccccn1,-23,76*,?,2,25,39
CC=Cc1ccc2n(c1=O)C[C@@H]1[C@@H](CO)[C@H](C(=O)NCCC)[C@H]2N1Cc1nccs1 (mixture of isomers),.,.,12,.,-1,.
Cc1ccnc(NC(=O)c2ccc3c(c2)OCO3)c1,-6,55*,32,1,7,15
Cc1ccc(CNc2nc3cc(-c4ccccc4)sc3c(=O)n2C)c(C)c1,7,14,-9,-10,7,0
O=C(Nc1ccncc1)c1ccc(Cl)c(S(=O)(=O)N2CCc3ccccc32)c1,-31,78*,19,26,29,46
O=C1C(=Cc2cn(-c3ccccc3)nc2-c2ccc(OCc3ccccc3F)cc2)SC(=S)N1CCS(=O)(=O)O,-17,18,10,40,-11,14
C[C@@H]1CCCCO[C@H](CN(C)Cc2ccc3c(c2)OCO3)[C@H](C)CN([C@@H](C)CO)C(=O)c2cc(NC(=O)Nc3ccc(C(F)(F)F)cc3)ccc2O1,.,.,13,.,75*,.
CCn1c(SCC(=O)Nc2ccc(C(C)=O)cc2)nc2c([nH]c3ccccc32)c1=O,-6,-8,-23,-3,32,-9
O=C1CC(c2ccc3c(c2)OCO3)Sc2nc3ccccc3n21 (stereo unspecified),-27,89*,54*,9,.,84*
Cc1ccccc1-c1ccc2c(c1)[C@@H]1C[C@H]3[C@@H](CN1CC2)[C@H](C)OC(c1ccccc1)N3C (stereo partly specified),.,.,2,.,-5,.
CN(C)/C=C(\C=N\OCc1ccc(Cl)cc1Cl)C(=O)Nc1ccc(Cl)c(Cl)c1,-60*,-2,.,56*,.,-13
CC1(Cc2ccc3c(c2)OCO3)C(=O)Nc2ccc(-c3cccc(C(F)(F)F)c3)cc21 (stereo unspecified),14,103*,.,6,19,6
O=C([C@@H]1[C@@H](CO)[C@@H]2Cn3c(cccc3=O)[C@@H]2N1Cc1ccncc1)N1CCCCC1,.,.,-1,.,-21,.
C[C@@H]1CN([C@@H](C)CO)C(=O)c2cc(NC(=O)Cc3ccccc3)ccc2O[C@@H](C)CCCCO[C@@H]1CN(C)C(=O)Nc1ccc2c(c1)OCO2,.,.,-3,.,-4,.
O=C(OCc1nc2ccc(Cl)cc2n1CCO)c1ccccc1,7,7,-18,-18,.,-6
CCCN(CCC)c1nc(Cl)nc(NCc2ccco2)n1,-16,75*,.,11,.,7
O=C(/C=C/c1cccc([N+](=O)[O-])c1)c1ccc([N+](=O)[O-])o1,-89*,98*,32,97*,81*,73*
C=C(C)CN(CC)c1nc(N)c2c(N)nc3c(c2c1C#N)CC(=O)N3C12CC3CC(CC(C3)C1)C2,-31,9,.,35,.,22
O=C(Nc1cccc(S(=O)(=O)Nc2ccc(Cl)cc2)c1)c1cc2c(s1)CCCC2,-6,84*,8,-2,.,41
Nn1cnnc1SCC(=O)Nc1ccc(C2CCCCC2)cc1,-6,-31,.,-6,.,-65
SMILES,KKLEB tox,TWEAK Fn14 block,LGR2 inh,CF NFkB block,EWS-Fli block,TROY NFkB inh
CC1(C)CC(=O)C2=C(C1)NC1=C(C(=O)c3ccccc31)C2c1ccc(O)cc1 (stereo unspecified),-8,12,-3,3,.,-9
O=C(Nc1ccccc1[N+](=O)[O-])c1cncc(Br)c1,-4,104*,11,15,-4,8
CCCCCCc1cc2cc(-c3nnc(-c4ccccc4OC)o3)c(=O)oc2cc1O,-38,44,.,-30,.,44
O=C(CSC1=N/C(=C/c2ccc(Cl)c(Cl)c2)C(=O)N1c1ccccc1F)NC1CC1,-14,61*,7,18,10,18
CCN1CCN(c2c(C=O)c(Cl)nc3ccc(OC)cc23)CC1,0,56*,7,17,-9,26
COc1ccc(-c2ccc(SC)nn2)cc1,-12,88*,83*,7,58*,46
C[C@@H]1CN([C@@H](C)CO)C(=O)c2cc(NS(C)(=O)=O)ccc2O[C@H]1CN(C)S(C)(=O)=O,.,.,4,.,-3,.
CCCC#Cc1ccc2c(c1)O[C@H](CN(C)C(=O)COC)[C@H](C)CN([C@@H](C)CO)S2(=O)=O,.,.,-2,.,3,.
COc1ccc(C)cc1Nc1nc(N)c2ccccc2n1,2,-16,-7,-10,-22,-42
Cc1c(CCC(=O)N2CCC(C(=O)O)(c3ccccc3)CC2)c(=O)oc2cc3oc4c(c3cc12)CCCC4,4,87*,.,11,43,5
COc1ccc(S(=O)(=O)N2CCCCC2)cc1NC(=O)c1ccco1,-8,-3,-10,11,1,-14
O=C(C[C@H]1CC[C@@H]2[C@H](COC[C@H](O)CN2Cc2cc(F)ccc2F)O1)N[C@H]1CCN(Cc2ccccc2)C1,.,.,-6,.,6,.
CCOC(=O)CNC(=O)/C=C/c1ccc2c(c1)OCO2,-1,-8,-10,16,5,-56
O=C(OCc1nnc(-c2ccccc2)o1)c1ccc2ccccc2n1,6,79*,.,-2,.,.
CSc1nc(-c2cccs2)c(C#N)c(=O)[nH]1,12,-22,-17,-12,1,-1
Nc1ccc2nc(-c3ccccc3)cnc2c1,-4,19,47,-16,-49,-18
O=C1NC(=O)/C(=C\c2ccc(OCc3cccc(C(=O)O)c3)c(Cl)c2)N1,10,-21,83*,17,25,-72
CN(C)CCCN(C(=O)CCc1ccccc1)c1nc2c(F)cccc2s1,-22,-24,13,27,.,0
COc1ccc(CCNS(=O)(=O)c2ccc(C3CNC(=O)C3)cc2)cc1OC (stereo unspecified),8,-10,-5,-1,10,-7
C[C@@H]1CN([C@@H](C)CO)C(=O)Cc2cc(NS(=O)(=O)c3ccc(F)cc3)ccc2O[C@@H]1CN(C)Cc1ccc(-c2ccccc2)cc1,.,.,-13,.,35,.
COc1ccc(CNC(=O)C2Cc3c(-c4cccc(C(C)=O)c4)ccnc3O2)cc1OC (stereo unspecified),-5,32,-19,-30,24,10
O=C(Nc1ccc(Nc2ccccc2)cc1)c1cc([N+](=O)[O-])ccc1Cl,-1,8,11,2,6,-20
Cc1ccc(Nc2nc(CSc3nnnn3-c3ccccc3)cs2)cc1,-5,58*,.,22,.,38
